Measurements as given in article PMC5540273 (PLoS ONE, 2017).

tested on: CLK2; settings: concentration: 1 μM, replicates: in singlicate; n = 1
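Also: KINOMEscan kinase panel screen.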

| SMILES | %Inh [%] |
| --- | --- |
| COCCOCCOc1cc2ncc3c4ccc(C#N)cc4[nH]c3c2cc1OC | 67 |
| COc1cccc(-c2ccc3c(NC(=O)C4CC4)n[nH]c3n2)c1 [SB-710903] | 100 |
| Nc1ncc(-c2ccc3nccc(-c4ccncc4)c3c2)cc1S(=O)(=O)N1CCOCC1 [GSK1627798] | 72 |
| Cc1ccc(C(=O)N2CC[C@@H](O)C2)cc1-n1c(C)cc(OCc2ccc(F)cc2F)c(Br)c1=O | 0 |
| O=C(O)C(F)(F)F.O=C(O)C(F)(F)F.O=c1[nH]ccc2nc(N[C@@H]3CCCNC3)nc(Nc3ccc(S(=O)(=O)N4CCOCC4)cc3)c12 [GSK2177277] | 98.9 |
| COc1cc(Nc2nccc(-c3c(-c4cccc(NC(=O)c5c(F)cccc5F)c4)nn4ncccc34)n2)cc(OC)c1OC [GSK327238] | 0 |
| COc1cccc(C2=C(Nc3ccc(Cl)c(C(=O)O)c3)C(=O)NC2=O)c1 [SB-390769] | 6 |
| Cc1ccc(C(=O)Nc2ccc(Nc3ccnc4cc(-c5nccs5)ccc34)cc2O)cc1.Cl [GW494702] | 0 |
| CCn1c(-c2nonc2N)nc2c(C#CC(C)(C)O)nc(OC[C@H](N)c3ccccc3)cc21 [GSK943949] | 0 |
| COC(=O)Nc1nc2cc(Oc3ccc(NC(=O)Nc4cc(C(F)(F)F)ccc4F)cn3)ccc2[nH]1.Cl.Cl [GW681170] | 8 |
| Cl.Cl.NCC(NCc1ccc(-c2ccnc3[nH]ccc23)s1)c1ccccc1 (centres unmarked) [GSK1321565] | 43 |
| O=c1[nH]cc(-c2ccc(N3CCOCC3)cc2)c2sc(-c3cn[nH]c3)cc12 [GSK2276055] | 76 |
| c1ccc(-c2cnc3nccnn23)cc1 [AH20685] | 0 |
| COc1cc(Nc2nccc(-c3c(-c4cccc(NC(=O)c5c(F)cccc5F)c4)nn4ccccc34)n2)cc(OC)c1OC [GSK323521] | 0 |

tested on: CLK3; settings: concentration: 1 μM, replicates: in singlicate; n = 1

| SMILES | %Inh [%] |
| --- | --- |
| Cc1ccc(C)c(NC(=O)NC2CCN(c3ccnc(Nc4ccc(F)cc4)n3)C2)c1 (centres unmarked) [GSK1379720] | 0 |
| Cl.Cl.NCC(NC(=O)c1cc(-c2ccccc2)c(-c2ccnc3[nH]ccc23)s1)c1ccccc1 (centres unmarked) [GSK1321561] | 49 |
| CN(C)Cc1ccc(-c2ccc3c(Nc4ccc(Oc5ccccn5)cc4)ccnc3c2)o1 [GW567148] | 12 |
| COc1cccc(C(=O)Nc2cccc(Oc3ccc4nc(NC(=O)C5CC5)cn4n3)c2)c1 | 5 |
| CNC(=O)c1ccccc1Nc1nc(Nc2ccc(N3CCOCC3)cc2)ncc1Cl.Cl [GSK1576028] | 90 |
| C[C@@H]1CC[C@@H](C(=O)Nc2ccccc2)CN1c1cc(-c2ccc3c(N)n[nH]c3c2)nc(N)n1 [GSK2286062] | 0 |
| Cn1cc(-c2ccc3c(c2)CCN3C(=O)Cc2cccc(Cl)c2)c2c(N)ncnc21 [GSK2606590] | 13 |
| FC(F)(F)c1ccc(/C=C/c2cncnc2Nc2ccc3[nH]c(Cc4ccccc4)nc3c2)cc1 [GW709199] | 11 |
| COc1cccc(NC(=O)NC2CCN(c3ccnc(Nc4cc(OC)c(OC)c(OC)c4)n3)C2)c1 (centres unmarked) [GSK1379763] | 0 |
| Fc1ccc(-c2ncn(C3CCNCC3)c2-c2ccnc(Oc3ccc(-c4ccccc4)cc3)n2)cc1 [SB-245391] | 32 |
| Oc1cc(Nc2ccnc3cc(I)ccc23)ccc1F [GW552771] | 0 |
| COC(=O)Nc1nc2ccc(Oc3ccc(NC(=O)Nc4cc(C(F)(F)F)ccc4F)cc3)cc2n1C.Cl [GW692089] | 0 |
| CC(=O)N1CCN(c2ccc(Nc3nccc(-c4sc(C(C)C)nc4-c4cccc(NS(=O)(=O)c5cccc(Cl)c5)c4)n3)cn2)CC1 [GSK1660437] | 0 |
| Cl.Cl.NCC(C(=O)Nc1cc(Br)c(-c2ccnc3[nH]ccc23)s1)c1ccccc1 (centres unmarked) [GSK1269851] | 39 |
| CC(C)(C)c1ccc2nccc(Nc3cccc(O)c3)c2c1 [GW856795] | 0 |
| NCCCC(NC(=O)c1cc(Br)c(-c2ccnc3[nH]ccc23)s1)c1ccccc1.O=C(O)C(F)(F)F.O=C(O)C(F)(F)F (centres unmarked) [GSK1287544] | 33 |
| Cl.c1ccc(-c2ccc3c(Nc4ccc5[nH]ncc5c4)ccnc3c2)nc1 [GW440137] | 12 |
| c1ccc(Oc2ccc(Nc3ccnc4cc(-c5ccc(CNCCN6CCOCC6)o5)ccc34)cc2)nc1 [GW567145] | 0 |
